# GLD-1 RNA inh = GLD-1-TGE RNA interaction inhibition (C. elegans); Q17339; purified GLD-1 + fluorescein TGE RNA, fluorescence polarization; inhibition, % at 5.96 µM; 320,000 tested, 0.44% active; AID 2280;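 active = percent inhibition above a per-plate cutoff, the plate mean of test compounds plus 3 SD, cut at about 30% in these data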;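 note: 0% = DMSO wells with GLD-1 and probe and 100% = wells lacking GLD-1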
# eLon inh = E. coli protease La inhibition; P0A9M0; purified E. coli Lon protease, fluorescence polarization; inhibition, % at 7.94 µM; 360,000 tested, 0.42% active; AID 602123; in the data active = inhibition above about 13%, passing the limit was not always enough;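 note: 0% = enzyme with probe and DMSO and 100% = no enzyme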
# Bcl-xL primary = Bcl-xL (human) inhibition; AID 2129; GST-Bcl-xL / FITC-Bim BH3 peptide fluorescence polarization; inhibition, % at 10.9 µM; Q07817; 320,000 tested, 0.7% active;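 active = inhibition above the mean of all tested compounds plus 3 SD, cutoff set per campaign, cut at about 30% in these data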;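 note: 0% = DMSO wells and 100% = unlabeled Bim-BH3 peptide competitor; inhibitors lower millipolarization by displacing the labeled peptide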
# EBV gp42 inh = inhibitors of Epstein-Barr virus glycoprotein 42; Q1HVG2; Fluorescence polarization binding assay, mP read-out; inhibition, % (tested at 21.74 µM); 220,000 tested, 0.42% active; AID 1085; in the data active = inhibition above about 50%
# MEX-5 binding = C. elegans MEX-5 TCR-2 RNA binding activity; AID 1832; MEX-5/FITC-TCR2 RNA binding, fluorescence polarization; active compounds read low; activity score (negative = inhibition of binding), % at 10 µM; 300,000 tested, 0.38% active;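 active = inhibition past about -25% in most replicates, and total fluorescence under double the plate's negative control median, limit read from the data; inconclusive = replicates evenly split on the limit, or fluorescence at least double controls; inactive = too little inhibition in most replicates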;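 note: 0% = DMSO and -100% = 5 µM competing unlabeled TCR2 RNA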
# Target sequence (Q9XUB2 whole entry, looked up): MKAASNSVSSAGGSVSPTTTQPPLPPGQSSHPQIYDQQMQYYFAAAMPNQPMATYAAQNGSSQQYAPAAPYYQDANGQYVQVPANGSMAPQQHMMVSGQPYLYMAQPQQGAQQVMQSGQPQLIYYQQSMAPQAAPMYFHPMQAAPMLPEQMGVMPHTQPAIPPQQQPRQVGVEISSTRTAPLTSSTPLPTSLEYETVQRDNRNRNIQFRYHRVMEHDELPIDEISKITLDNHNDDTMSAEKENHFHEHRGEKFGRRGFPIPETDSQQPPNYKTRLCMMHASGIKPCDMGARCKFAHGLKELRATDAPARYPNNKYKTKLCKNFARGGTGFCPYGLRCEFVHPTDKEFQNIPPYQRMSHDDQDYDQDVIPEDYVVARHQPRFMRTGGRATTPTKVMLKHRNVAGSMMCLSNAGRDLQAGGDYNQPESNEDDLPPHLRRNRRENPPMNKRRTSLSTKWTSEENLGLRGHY
# The depositor's hits bear a star; i = inactive; ? = inconclusive; . = not tested or not shown; + = active, no number. An excerpt weighted towards active compounds, which were near 1.3% of everything screened.
SMILES,GLD-1 RNA inh,eLon inh,Bcl-xL primary,EBV gp42 inh,MEX-5 binding
O=C(Nc1cc(Cl)ccc1N1CCCC1)C1=COCCO1,9.1,-2.5,9.4,.,.
CC1CCCN(CCCNC(=O)C2CCCN(c3ncnc4c3nc3n4CCCCC3)C2)C1 (configuration not stated),-1.7,-3.1,5.1,.,-2.4
NS(=O)(=O)c1ccc(Nc2nc(-c3ccc(F)cc3)cs2)cc1,5.8,1.9,3.8,10.1,-1.2
Cc1nn(C2CCS(=O)(=O)C2)c2nc(C3CC3)cc(C(=O)Nc3ccc(C(N)=O)cc3)c12 (configuration not stated),.,-6.8,.,.,.
CN1CCc2c(sc(N)c2C(N)=O)C1,6.8,-6.9,60.4*,29.1,-13.9
CCOC(=O)c1c2c3c(cccc3[nH]c1=O)C(=O)c1ccccc1-2,21.5,-2.1,53.6*,14.3,-5.6
O=C(CSc1nc2ncccc2[nH]1)Nc1ccc2c(c1)OCO2,1.7,-5.8,2.4,72.7*,0.3
COc1ccc(N2C(=O)C(Cl)=C(Nc3ccccc3O)C2=O)cc1,2.7,-2.5,12.8,-16.6,-33.6*
Cc1ccc(-c2ccc(/C=C(\C#N)C(=O)Nc3cc(C)nn3-c3ccccc3)o2)cc1,120.2*,.,122.5*,120.1*,?
Cc1cc(C)c(S(=O)(=O)NC2CCN(Cc3ccccc3)CC2)c(C)c1,8.9,-9.1,3.0,-17.3,2.6
COC(=O)c1cc2c(cc1NC(=O)CSCCc1ccccn1)OCO2,-7.6,-0.8,30.8*,14.0,-7.5
CCOc1ccc(S(=O)(=O)N2CCN(C(=O)c3ccncc3)CC2)cc1,-5.8,-1.3,-0.5,.,-0.6
O=C(CCN1CCN(Cc2ccccc2)CC1)NNC(=O)Nc1cccc(C(F)(F)F)c1,-1.2,-8.0,0.3,.,0.0
CCCn1nc(-c2ccccc2)c2nc3ccccc3nc21,-12.2,.,23.9,64.8*,.
O=C(Nc1cccc(S(=O)(=O)NC2=NCCCCC2)c1)c1cc(-c2ccccc2)nc2ccccc12,5.0,-11.1,6.6,-2.0,1.9
COc1ccc(C(=O)O/N=C(/c2cccs2)C(C)(C)C)cc1,137.7*,-2.4,5.8,-3.0,2.7
CSCCC(NS(=O)(=O)c1ccccc1F)C(=O)NCc1ccncc1 (configuration not stated),-7.8,8.5,4.2,.,0.5
O=C(Nc1ccnn1C1CCN(CC2CC=CCC2)CC1)c1ccccc1 (configuration not stated),.,1.6,.,.,-26.7*
Nc1cccc2c1C(=O)N(C(=O)c1ccc(Cl)c(S(=O)(=O)N3CCCCCC3)c1)C2=O,26.4,8.4,37.2*,-3.0,-0.2
c1ccc(C(c2nnnn2C2CCCCC2)N2CCc3ccccc3C2)nc1 (configuration not stated),24.9,-0.8,30.5*,-4.8,0.4
O=C(COC(=O)c1c2c(nc3ccccc13)/C(=C/c1ccco1)CC2)NC1CCCC1,.,2.6,.,83.4*,0.4
O=c1[nH]c2cc3ccccc3cc2nc1-c1nnnn1Cc1ccccc1,.,3.1,.,.,.
O=C(O)c1cc(-c2ccc(/C=C3/SC(=S)N(Cc4ccccc4)C3=O)o2)ccc1Cl,.,-116.0,.,-104.7,.
CNC(=O)c1c(NC(=O)C2=COCCO2)sc2c1CCN(C(=O)OC)C2,9.1,1.1,3.8,.,0.2
O=C(c1cc(-c2ccccn2)nc2ccc(Cl)cc12)N1CCN(CCc2ccccc2)CC1,4.4,2.3,11.0,-5.5,-3.8
SMILES,GLD-1 RNA inh,eLon inh,Bcl-xL primary,EBV gp42 inh,MEX-5 binding
COc1ccc(CNC(=O)COC(=O)c2ccc(Br)cc2)cc1,-0.2,-6.4,32.7*,-10.6,1.0
CSc1ncccc1C(=O)Nc1cccc(S(=O)(=O)N2CCCCC2)c1,3.5,-0.3,-3.5,.,.
O=C(CN1CCCc2ccccc21)NCc1ccc2c(c1)OCO2,-51.3,-72.7,47.5*,-10.2,-1.1
CC(NC(=O)CNC(=O)c1ccccc1Br)c1cccs1 (configuration not stated),.,-1.8,.,.,.
CCCCNc1nccnc1-c1cccc(C=O)c1,.,-0.5,.,.,.
CC(C)(C)N1CC(c2nc3ccccc3n2CCOc2ccccc2)CC1=O (configuration not stated),-2.7,0.5,2.0,66.9*,0.3
O=C(NCC(=O)N1CCCC1)NN=Cc1ccccc1O,.,-4.7,.,.,.
O=C1N[C@@H](Cc2ccccc2)C(=O)N2[C@@H]3N(S(=O)(=O)c4ccccc4)c4ccccc4[C@]3(Br)C[C@@H]12,14.6,-4.5,-0.9,.,0.9
C[C@H]1CN[C@H](CCO)/C1=C\c1ccccc1,.,-4.5,.,.,.
COc1cc(C2C=C(c3cccs3)Nc3ncnn32)cc(OC)c1OC (configuration not stated),.,+,.,105.4*,.
ClC(CCN1CCN(Cc2ccccc2)CC1)c1ccccc1 (configuration not stated),0.5,-4.7,3.5,.,-0.3
c1ccc(COCCC2CO2)cc1 (configuration not stated),4.9,.,6.1,.,-0.7
Cc1ccc(/C=C/C(=O)O)cc1S(=O)(=O)N1CCCCC1,1.8,-8.1,0.6,-19.0,-29.6*
O=c1[nH]c(/C=C/c2cccc3ccccc23)nc2ccccc12,8.7,1.2,-6.4,-100.4,-49.7*
COc1cc(O)c2c(c1)OC(C)(C)CC2=O,1.2,2.7,6.8,-17.9,-4.0
O=C1CC(c2ccco2)CC2=C1C=Nc1ccccc1N2 (configuration not stated),1.6,3.5,6.0,11.2,-0.1
CC(C)CC(=O)NC(c1cccs1)c1ccc2cccnc2c1O (configuration not stated),3.5,4.5,7.5,6.5,-1.6
Cc1ccc2[nH]c3c(c2c1)CN(C(=O)CN(C)CC1OCCO1)CC3,52.7*,9.0,57.8*,8.0,-6.6
Nc1nccnc1C(=O)OCC(=O)C12CC3CC(CC(C3)C1)C2,3.0,-8.4,1.6,.,-0.3
Cc1cc(C)c(C)c(S(=O)(=O)N2CCN(C(=O)c3ccccc3OCc3c(C)noc3C)CC2)c1C,-0.6,-6.1,-2.7,.,.
COc1ccc(C(=O)N/C(=C\c2ccc(Cl)cc2)C(=O)NCCN2CCOCC2)cc1,.,16.2,.,.,.
O=C1NC(=O)/C(=C\c2ccc(O)cc2O)S1,-12.0,2.6,31.0*,33.8,-20.6
Cc1c(C=O)c(Cl)n(C)c(=O)c1C#N,20.8,-2.5,37.4*,-3.9,-18.8
CCOC(=O)Cc1nc2ccccc2n(CC#N)c1=O,-10.8,-2.5,-0.8,-13.2,-33.4*
Cc1nc2cc(NC(=O)N3CCN(c4ccccn4)CC3)ccc2o1,9.4,2.5,-1.7,-1.0,0.9
O=C(CSc1nnc(Cc2cc(=O)[nH]c(=O)[nH]2)n1-c1ccc(F)cc1)NC1CCCC1,16.4,16.2*,16.5,20.2,-11.1
Cc1ccccc1C(=O)N=c1ccn(-c2nc3ccccc3nc2NS(=O)(=O)c2ccc(F)cc2)cc1,5.1,2.8,34.2*,.,?
